# Data: PubChem BioAssay (NCI)
# “And” between values parts separate entries of the source, which are not always exact repeats. Equal entries are not always repeated. This is part of a sample that, as a whole, favours compounds with a hit. Of some 83,000 tested, about 20% had one in any assay.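 The test compound was applied at a single concentration to cells in 96-well plates for 48 hours, and percent growth was recorded.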 Unmarked numbers belong to inactive results. The source made the active and inactive calls. The calls were made as follows: active = growth percent below 10; inactive = the rest. Where a SMILES comes first, the peptide text is derived from it. Bridges are numbered along the chain shown (N, C = ends). [ ]: non-standard residue; d: D form. The star is where a group is joined. ξ: configuration not given here. ξNMePhe(4-NMe2) = CNC(Cc1ccc(N(C)C)cc1)C(=O)O; Picolinoyl(3-OH) = O=C(c1ncccc1O)*; ξPip(4-oxo) = O=C1CCNC(C(=O)O)C1; Phg = N[CH](C(=O)O)c1ccccc1; Abu = CC[CH](N)C(=O)O
# Key:
# Experiment in all cases: NCI-60 one-dose screen, 48 h (100 = growth as untreated, 0 = no growth, -100 = all killed)
# SK-MEL-2 melanoma = details: 10 µM
# EKVX NSCLC = details: 10 µM
# SN12C renal = details: 10 µM
# UO-31 renal = details: 10 µM
# TK-10 renal = test system: TK-10 renal
# ACHN renal = details: 10 µM
# CAKI-1 renal = details: 10 µM
# CCRF-CEM leukemia = details: 10 µM
# MOLT-4 leukemia = details: 10 µM
# A498 renal = details: 10 µM
Compound,growth (SK-MEL-2 melanoma),growth (EKVX NSCLC),growth (SN12C renal),growth (UO-31 renal),growth (TK-10 renal; 10 µM unless noted) [%],growth (ACHN renal),growth (CAKI-1 renal),growth (CCRF-CEM leukemia),growth (MOLT-4 leukemia),growth (A498 renal) [%],growth (TK-10 renal; 10 µM),growth (TK-10 renal; 100 µM)
N#CCCN(CCCN1CCOCC1)CN1C(=O)c2ccccc2C1=O,118%,107%,108%,77.2%,103,113%,98.6%,106%,90.9%,,,
Cc1cc(C)cc(NCCC#N)c1,98.3%,103%,110%,96.5%,129,107%,107%,96.8%,91.4%,,,
Nc1nc(OCc2ccccc2)c2[nH]cnc2n1,107%,95%,105%,96.9%,82.1,73.5%,74%,143%,73%,,,
COc1cc(C(N)=O)cc(OC)c1OC,114%,102%,96.1%,82.5%,111,105%,91%,103%,84.5%,,,
CN(c1ccccc1)c1ncnc2c1ncn2C,100%,102%,98%,79.9%,105,101%,94%,99.1%,95.6%,,,
CCC1NC(=O)C(NC(=O)c2ncccc2O)C(C)OC(=O)C(c2ccccc2)NC(=O)C2CC(=O)CCN2C(=O)C(Cc2ccc(N(C)C)cc2)N(C)C(=O)C2CCCN2C1=O (centres undefined) (tested in a mixture with another compound) ({Picolinoyl(3-OH)}-T[Abu]P[ξNMePhe(4-NMe2)][ξPip(4-oxo)][Phg]; ester 1-C; configuration not given here),95.9%,41%,75%,90.8%,91,47.5%,50.8%,32%,42.2%,,,
CCc1ccc(/C(C#N)=C/C=C/c2ccccc2)cc1,-12.2% (active),52.3%,53.2%,42.9%,16.9,58.3%,53.7%,-5.51% (active),20.7%,,,
NC(N)=Nc1cc2ccccc2c2ccccc12,108%,83.9%,80.5%,57%,105,72.3%,,40.5%,41.6%,59.3,,
Cc1ccc(Cl)cc1NC(=O)N(C)CCO,97.4%,116%,105%,76%,126,103%,,98.7%,97.5%,111,,
COc1cc(C(=O)NC(=S)Nc2ccc3ccccc3c2)cc(OC)c1OC,83.6%,102%,104%,66.7%,117,93.7%,75.1%,98.6%,89.4%,,,
C/C(=C\c1ccc([N+](=O)[O-])cc1)C(=O)O,110%,94.7%,99%,95.3%,105,98%,95.6%,87.6%,102%,,,
Cc1nc2ccccc2c(C(=O)O)c1O,313%,103%,98.3%,91.2%,113,97.8%,,121%,132%,117,,
CCS(=O)(=O)CCCl,102%,89.6%,97.8%,,96.5,97.3%,101%,63.6%,89.5%,129,,
COc1ccccc1NC(=O)C1=C(C)NC(C)=C(C(=O)Nc2ccccc2OC)C1c1cccc([N+](=O)[O-])c1,79.6%,44.1%,68.4%,,97.4,54.6%,50.1%,64.5%,37.4%,128,,
COc1ccc(-c2cc(-c3cc(-c4ccc(OC)cc4)nc(N)n3)nc(N)n2)cc1,115%,92.1%,93.8%,,102,97.6%,91.9%,76.7%,112%,94.1,,
COc1ccc2c(c1)CCc1c-2n[nH]c1-c1[nH]nc2c1CCc1cc(OC)ccc1-2,61.7%,59.8%,91.6%,,109,57.8%,53.2%,41.8%,50.4%,109,,
O=[N+]([O-])c1ccc(N=Nc2ccc(O)c3ccccc23)cc1,43.2%,60%,35.3%,24%,76.1,47.3%,,,31.5%,71.8,,
CCCCOC(=O)c1ccc(C(C)C)cc1,99.7%,91.7%,102%,91.7%,,104%,96.7%,112%,83.3%,87,,
CCCC1(c2ccccc2)NC(=O)NC1=O (centres undefined),103%,118%,104%,,95.2,103%,116%,99.7%,123%,121,,
CCN=c1cc2sc3cc(NCC)c(C)cc3nc-2cc1C,26.5%,-7.52% (active),-83.1% (active),40.5%,,53%,-56% (active),14%,8.77% (active),47.7,,
CCCCCCCCCCCCCC(=O)Oc1ccc[nH]c1=O,115%,83.4%,98.1%,,84.2,110%,84.5%,75.5%,98.6%,94.5,,
CC(=O)c1sc2c(c1OC(=O)c1ccc(Cl)cc1Cl)c(=O)n(-c1ccccc1)c(=S)n2-c1ccccc1,-43.9% (active),51.4%,13.4%,,,-18.2% (active),13.5%,-24.2% (active),-11.4% (active),,-9.03% (active),2.01% (active) and -66.5% (active)
O=S(=O)(O)c1ccc(O)c2ccccc12,97.2%,88.9%,103%,77.7%,,100%,68.5%,99.4%,95.4%,112,,
COc1cccc(O)c1O,72.4%,99.6%,74.5%,70.3%,91.2,73.2%,,63.8%,64.8%,,,
CS(=O)CC1=NC(=N)N=C1CS(C)=O (centres undefined),115%,98.7%,101%,,101,107%,92.9%,108%,107%,104,,
c1ccc(Sc2ccccc2)cc1,97.5%,101%,105%,87%,101,108%,,97.7%,87.4%,97.6,,
CCCCC1(CC)COC(CCC)OC1 (centres undefined),104%,93.1%,97.6%,,101,99.2%,84.2%,102%,103%,127,,
COc1ccccc1NC(=O)c1cc2cc(Br)ccc2cc1O,-31.5% (active),22.4%,9.1% (active),-3.91% (active),39.8,-6% (active),,-4.98% (active),-0.261% (active),,,
